# Compound activity from PubChem.
# Only some compounds are listed: those with a hit (about 20% of all), similar ones and a draw of the others.
# Pf growth 96h = inhibits malaria parasite growth, 96 h. 320,000 tested, 6.9% active. Potency, µM (titrated, usually from 28.7 µM), most hits filed as inhibitors. P. falciparum luciferase reporter growth, 96 h
#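 Compounds incubated with erythrocytes infected by luciferase-expressing P. falciparum (2% hematocrit, 0.05% parasitemia final) for 96 hours, 37 C in 5% CO2. Growth inhibition scored as decreased luciferase luminescence.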
# Shiga inhibitor = inhibitors of Shiga toxin in Vero cells; 290,000 tested, 9.2% active; Vero cells, Shiga toxin protein synthesis inhibition reporter; inhibition, % at 38.7 µM; AID 2315; in the data active = inhibition mostly above about 28%, no sharp cut-off; inactive = mostly below about 43%
# Cycloheximide cs = counter-screen for Shiga toxin inhibitors: cycloheximide protein synthesis inhibition | cell reporter, cycloheximide protein synthesis inhibition counterscreen | max response, % | 300,000 tested, 12% active | AID 2314; in the data active = max response mostly above about 13%, no sharp cut-off; inactive = mostly below about 14%; also: read at 38.3 µM for the half of the compounds with a filed dose
# HCMV antiviral = inhibitors of human cytomegalovirus; HFF cells, HCMV-luciferase reporter, 72 h; active compounds read low; activity change, negative = inhibition, % at 57.5 µM; 410,000 tested, 4.5% active; in the data active = activity change below about -60%; inconclusive = no clear call, values can overlap the other calls; inactive = above about -39%
#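 Compounds were evaluated in HFFs infected with an HCMV luciferase reporter virus (MOI 1 PFU/cell). Luciferase in lysates collected 72 h post infection served as the replication measure.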
# Pf growth 48h = inhibits P. falciparum growth in the first generation, 48 h. P. falciparum luciferase growth in erythrocytes, 48 h. 310,000 tested, 5.9% active. Potency, µM (series often up to 28.7 µM), most hits filed as inhibitors
#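 Luciferase-expressing parasites in RBCs, 2% Hct / 0.1% parasitemia final; RPMI 1640 + 0.5% Albumax; 37 C, 5% CO2, one generation; luminescence read-out, lower signal = inhibition.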
# A number is an active result; . = inactive; ? = inconclusive; / = no result given; + = active, no number. Unless noted, calls follow the shape of the dose curve; as a rule, active = well fitted inhibition curve with a large enough effect; inconclusive = small, poorly fitted or top-dose-only effect, or another doubt; inactive = no such curve, though single readings can be large or run the other way.
SMILES,Pf growth 96h,Shiga inhibitor,Cycloheximide cs,HCMV antiviral,Pf growth 48h
NC(=O)c1ccsc1NC(=O)COC(=O)c1ccccc1NCc1ccco1,?,106.8,33.5,.,.
COC(=O)N/N=C/c1cn(CCOc2cccc(OC)c2)c2ccccc12,?,.,.,.,.
COc1ccc(NC(=O)CN2C(=O)CSc3ccc(S(=O)(=O)N(C)C)cc32)cc1Cl,/,/,/,.,/
COc1ccc(/C=C/c2nnc(NC(=O)CC(C)C)s2)cc1,.,.,.,.,.
CCOC(=O)C1(Cc2ccccc2)CCN(Cc2cccn2-c2nccs2)CC1,.,.,.,.,.
CC(C)(C)OC(=O)N/N=C/c1ccc(Br)cc1,.,105,40,.,.
CSc1ccccc1OCc1cc(C(=O)N2CCCC(C)C2)no1 (stereo not given),.,89,27,.,.
COc1ccccc1NC(=O)COC(=O)c1cc(C)oc1C,/,/,/,-79,/
Nc1ccc(N2CCCCC2)cc1N1CCCCC1,.,.,.,-68.9,3.29µM
CC1Cc2ccccc2N1C(=O)CN(C)CC(=O)Nc1cccc(F)c1 (stereo not given),.,/,/,.,?
CCCc1nn2c(=O)cc(COC(=O)c3cccc(NC(=O)COc4ccccc4C)c3)nc2s1,/,/,/,.,/
COc1cccc(CNC(=O)CC(c2ccc(F)cc2)N2Cc3ccccc3C2=O)c1 (stereo not given),/,/,/,.,/
Cc1ccc(C2=NNC(C(O)C(O)C(O)CO)S2)cc1 (stereo not given),.,61,57,.,/
O=C(O)c1ccccc1C(=O)Nc1ccc(-c2csc(-c3ccccc3)n2)cc1,.,72.8,53.8,.,.
CCC1CCCCN1C(=O)c1cc(COc2ccc3ncccc3c2)on1 (stereo not given),?,.,.,-91,.
COc1cc(/C=C/C(=O)OCC(=O)c2c(N)n(C)c(=O)n(C)c2=O)ccc1OC(F)F,.,.,.,.,.
Cc1ccc(-c2csc(/C(C#N)=C(\O)CCl)n2)cc1,.,93.3,32.5,.,.
COc1ccccc1CN1CCC(CNC(=O)c2cnn(-c3ccc(Cl)cc3)c2C2CCN(C(=O)OC(C)(C)C)CC2)CC1,/,/,/,-108,/
CCOC(=O)[C@@H]1[C@H]2COc3cc(OC)ccc3[C@H]2N2C(=O)N(c3cccc(Cl)c3)C(=O)[C@@]12C,?,.,.,/,10µM
Nc1c(C(=O)O)cnn1-c1ccc([N+](=O)[O-])cc1,.,.,.,.,.
COc1ccc(NC(=O)N(Cc2cc3cc(OC)c(OC)cc3[nH]c2=O)CC2CCCO2)cc1 (stereo not given),.,.,12,.,?
O=C1NC2C(=CC(O)C(O)C2O)c2cc3c(c(O)c21)OCO3 (stereo not given),/,/,/,-100.5,/
O=C(COc1ccccc1Cl)Nc1cc(Cl)ccc1Oc1ccccc1,?,.,.,.,.
O=C(NCCSCc1ccco1)Nc1cccc(Cl)c1,?,40,37,.,?
Cc1cccc2c(N=Nc3ccc(S(=O)(=O)Nc4cccc(Cl)c4)cc3[N+](=O)[O-])c(O)[nH]c12,?,.,.,.,6.57µM
SMILES,Pf growth 96h,Shiga inhibitor,Cycloheximide cs,HCMV antiviral,Pf growth 48h
CCS(=O)(=O)c1c(S(=O)(=O)CC)c2cc(C(C)(C)C)ccn2c1C(=O)c1ccc(F)cc1,/,/,/,.,/
CCOC(=O)N1CCC(n2c(SCC(=O)N3CCC(C)CC3)nc3ccccc3c2=O)CC1,4.7µM,.,.,?,10µM
CCOC(=O)c1[nH]c(C)c(CN(C(C)=O)c2ccc(OCC)cc2)c1C,.,.,.,?,?
CCOc1ccc(C(=O)/C=C/c2cc(OC)c(OC)c(OC)c2)cc1,.,.,.,-88,?
Cc1ccc(NC(=O)CSc2ccccc2NC(=O)c2ccccc2)cc1Cl,.,.,33.8,.,.
CCC(C)n1c(C)nc2c(c1=O)c1nc3ccccc3nc1n2-c1ccc2c(c1)OCCO2 (stereo not given),.,.,.,/,.
Cc1cccc(-n2c(=O)c3c(c4cc(C)ccc4n3C)n(C)c2=O)c1,/,/,/,.,/
O[C@@H]1COC2[C@@H](O)CO[C@@H]21 (stereo not given in full),/,.,.,/,/
CC(C)(C)N=C1NC(=NC(C)(C)C)c2ccccc21,.,.,.,-62.6,?
COc1cccc(NC(=O)c2sc(Cl)nc2C)c1,.,/,13.3,.,.
Clc1ccccc1OCc1nnc(-c2ccccc2)o1,.,67.2,46.5,?,.
O=C(NCc1cccnc1)c1cc(C2CCCCN2S(=O)(=O)c2cccs2)on1 (stereo not given),/,/,/,.,/
CC(C)n1nnc(-c2ccc(OCc3ccccc3F)cc2)n1,8.3µM,/,26,.,.
Cc1ccc(S(=O)(=O)N2CCOCC2)cc1NC(=O)Cn1cc(C(F)(F)F)cc(Cl)c1=O,.,.,.,.,.
